Measured values as given in PubChem BioAssay AID1259372 (The Scripps Research Institute Molecular Screening Center, 2018).
Out of some 4,700 compounds screened, about 760 (16%) were called active.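 How the source made its calls: active means inhibition above a cutoff derived from the DMSO control wells (cut at about 28% in these data); inactive means the rest.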 Not all results are given here.

These molecules were tested against Microphthalmia-associated transcription factor (Homo sapiens) (UniProt O75030) (assay: MITF inhibitors, retest of hits, confirmation, biochemical, AlphaScreen, triplicate (AID 1259372)). Conditions: AlphaScreen MITF homodimerization, biotin/His-MITF beads; at 2.6 µM; active compounds read high.
Sequence of Microphthalmia-associated transcription factor (Homo sapiens) (O75030 whole entry, looked up): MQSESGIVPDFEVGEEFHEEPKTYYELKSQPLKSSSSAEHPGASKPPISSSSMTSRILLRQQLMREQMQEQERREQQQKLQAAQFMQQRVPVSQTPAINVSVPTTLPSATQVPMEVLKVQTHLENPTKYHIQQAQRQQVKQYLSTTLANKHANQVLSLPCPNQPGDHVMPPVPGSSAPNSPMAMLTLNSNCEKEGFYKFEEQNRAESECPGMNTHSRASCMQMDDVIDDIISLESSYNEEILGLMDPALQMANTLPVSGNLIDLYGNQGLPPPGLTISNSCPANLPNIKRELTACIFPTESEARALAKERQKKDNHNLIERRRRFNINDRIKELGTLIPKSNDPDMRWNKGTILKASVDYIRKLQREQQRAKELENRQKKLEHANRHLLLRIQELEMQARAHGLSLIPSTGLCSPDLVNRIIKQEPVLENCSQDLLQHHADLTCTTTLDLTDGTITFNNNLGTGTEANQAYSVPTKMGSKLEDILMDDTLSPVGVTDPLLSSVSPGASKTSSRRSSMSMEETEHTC

| Compound | inhibition |
| --- | --- |
| O=C(CCC(=O)OCc1ccc(Cl)cc1)Nc1ccc([N+](=O)[O-])cc1 | 13.1% (inactive) |
| COc1ccc(CN2CCN(Cc3cc(OC)c(OC)c(OC)c3)CC2)cc1 | 1.87% (inactive) |
| COc1ccc(C(CNCc2cc(=O)oc3cc4c(cc23)CCC4)N2CCOCC2)cc1 (stereo unspecified) | 10.3% (inactive) |
| COc1cccc(OC)c1C(=O)N1CCN(Cc2ccccc2F)CC1 | 6.68% (inactive) |
| CCCCCOc1ccc(OC(=O)c2ccc(-c3ccc(CCC)cn3)cc2)cc1 | 4.5% (inactive) |
| COC(=O)CSc1nc(C2CC2)nc2ccccc12 | 5.56% (inactive) |
| CCC(C)c1ccccc1NC(=O)CN(C)CC(=O)Nc1ccccc1SC (stereo unspecified) | -6.92% (inactive) |
| CCOc1ccc(OCCCCNCCO)cc1 | 10.6% (inactive) |
| COc1cccc(CN2CCN(CCCc3ccccc3)CC2CCO)c1 (stereo unspecified) | -0.58% (inactive) |
| CN(C)c1cccc(Nc2ccc(-c3cccc(C=O)c3)cn2)c1 | 65.7% (active) |
| O=C(CN1CCN(CC(=O)c2ccco2)CC1)Nc1ccc(Cl)c(Cl)c1 | 10.7% (inactive) |
| O=S(=O)(c1ccc(Br)cc1Cl)N1CCN(CCc2ccncc2)CC1 | 11.6% (inactive) |
| COc1ccc2c(c1)CC(C(=O)Nc1ccc(-c3cn[nH]c3)cc1OCC(N)=O)CO2 (stereo unspecified) | 40.3% (active) |
| Cc1cc(OCCN2CCN(C)CC2)ccc1C(C)C | -2.72% (inactive) |
| O=C(c1cccs1)N1CCC(N2CCN(Cc3ccccc3)CC2)CC1 | 1.58% (inactive) |
| COc1cc(CN2CCN(Cc3ccccc3Br)CC2)cc(OC)c1 | 9.11% (inactive) |
| Fc1ccc(CN2CCN(C3CCCC3)CC2)cc1 | 5.12% (inactive) |
| CSc1ccc(CN2CCN(Cc3cccc(Oc4ccccc4)c3)CC2)cc1 | 6.75% (inactive) |
| COc1cccc(CN2CCN(C(=O)c3ccccc3F)CC2)c1 | -1.9% (inactive) |
| COc1cc(CN2CCN(Cc3ccccc3Cl)CC2)cc(OC)c1OC | 9.37% (inactive) |
| CCN(CC)CC(=O)Nc1c2c(nc3ccccc13)N(c1cccc(C)c1)CC2 | -3.54% (inactive) |
| CCN(CC)CCN1COc2c(cc(Cl)c3cccnc23)C1 | 107% (active) |
| CS(=O)(=O)N1CCN(Cc2cccc(Cl)c2)CC1 | -2.19% (inactive) |
| O=[N+]([O-])c1ccccc1CN1CCN(Cc2ccccc2C(F)(F)F)CC1 | 3.85% (inactive) |
| CN(C)CC(C)(C)CNCc1nnc(-c2ccccc2)o1 | -4.13% (inactive) |
| CCCn1c(C)cc(-c2csc(NC(=O)Cc3ccsc3)n2)c1C | 21.7% (inactive) |

| Compound | inhibition |
| --- | --- |
| CCCS(=O)(=O)N1CCN(Cc2ccc(OC)c(OCc3ccccc3)c2)CC1 | -0.41% (inactive) |
| CCN(C(=O)Cc1nc(N)n[nH]1)C1(C(=O)Nc2ccccc2)CCCCC1 | 105% (active) |
| CC(=O)N1CCN(C(=O)c2ccc(N3CC4CC(C3)c3cccc(=O)n3C4)c(NC(=O)c3cccnc3)c2)CC1 (stereo unspecified) | -11.6% (inactive) |
| c1cncc(CCNc2ccc3ncc(-c4cc5ccccc5o4)n3n2)c1 | 2.68% (inactive) |
| CC(NCCCN1CCOCC1)C(=O)Nc1ccccc1 (stereo unspecified) | 5.64% (inactive) |
| CCOc1cccc(C2C(C(=O)OCCOc3ccccc3)=C(C)NC3=C2C(=O)CCC3)c1 (stereo unspecified) | 2.03% (inactive) |
| COc1cc(CN2CCN(Cc3cc(OC)c(OC)cc3OC)CC2)cc(OC)c1 | 7.67% (inactive) |
| COc1cccc(CN2CCN(C/C=C/c3ccccc3)CC2)c1OC | 2.33% (inactive) |
| C/C(N)=C(/C#N)C(=O)COC(=O)c1c2c(nc3ccccc13)/C(=C/c1ccco1)CC2 | 90.7% (active) |
| CCN(Cc1ccccc1)Cc1ccc([N+](=O)[O-])cc1 | -4.11% (inactive) |
| C=CCc1cc(C)ccc1OCCCn1ccnc1 | -1.07% (inactive) |
| CCCS(=O)(=O)N1CCN(Cc2cccc(Cl)c2)CC1 | 4.65% (inactive) |
| O=[N+]([O-])c1ccccc1CN1CCN(Cc2cccnc2)CC1 | 14.6% (inactive) |
| CN(CCc1ccccn1)CC(=O)N1CCc2ccccc21 | 12.3% (inactive) |
| CCC(C)NCCOCCOc1cc(C)cc(C)c1C (stereo unspecified) | -6.95% (inactive) |
| Cc1cccnc1NC(=O)CSc1nnc(COc2ccc(C(C)C)cc2)n1C | 5.99% (inactive) |
| CCN(CC(=O)NCc1ccc(Cl)cc1)Cn1nnc2ccccc21 | 0.75% (inactive) |
| CC(C)(C)NCC(=O)Nc1c2c(nc3ccccc13)N(Cc1ccccc1)CC2 | 18.3% (inactive) |
| c1cc2c(cc1CNc1nc(Nc3ccc(N4CCOCC4)cc3)c3ncn(C4CCCCC4)c3n1)OCO2 | 71.3% (active) |
| CC(C)(C)n1nnnc1C(c1ccc2ncccc2c1)N1CCSCC1 (stereo unspecified) | 20.3% (inactive) |
| COc1cc(CN2CCN(Cc3ccc(Cl)cc3)CC2)c([N+](=O)[O-])cc1OC | 5.78% (inactive) |
| C=CCn1c(SCC(=O)Nc2nc3ccccc3s2)nc(O)cc1=O | -1.3% (inactive) |
| COc1cc(CN(CCN(C)C)Cc2ccccc2)cc(OC)c1 | 15.3% (inactive) |
| Cc1cccc(CSc2n[nH]c(=O)[nH]c2=O)c1 | -2.69% (inactive) |
| COc1ccc(CNCC2CN(CC(C)C)CCO2)cc1 (stereo unspecified) | 10% (inactive) |
| Cc1ccc(NC(=O)CNCCCSc2ccccc2)cc1C | 14.7% (inactive) |

| Compound | inhibition |
| --- | --- |
| c1ccc(-c2ccccc2OCCNCCN2CCOCC2)cc1 | 16.9% (inactive) |
| CCNc1nc(NCC)nc(C(=O)O)n1 | 54.9% (active) |
| Brc1cccc(CN2CCN(Cc3cccnc3)CC2)c1 | 5.44% (inactive) |
| Cc1cc(NC(=O)CSc2ccc(-c3ccccn3)nn2)no1 | 49% (active) |
| c1ccc(Oc2cccc(OCCCCn3cncn3)c2)cc1 | -15.6% (inactive) |
| CCOc1ccc(CN2CCCN(C)CC2)cc1 | 5.9% (inactive) |
| CC1CCCC(N2CCN(Cc3ccccc3Cl)CC2)C1 (stereo unspecified) | -6.77% (inactive) |
| COc1ccc2c(c1)CC(c1nc(Nc3ccc4cnccc4c3)c3ccccc3n1)CO2 (stereo unspecified) | 58.2% (active) |
| NC(=O)COC(=O)/C=C/c1ccc(I)o1 | 57.8% (active) |
| c1cc2c(cc1CN1CCN(C3CCCCC3)CC1)OCO2 | -2.28% (inactive) |
| COc1cc(CN2CCN(Cc3ccc(OC)c(OC)c3)CC2)cc(OC)c1 | 4.54% (inactive) |
| Cc1nnc(N2CCC(Cc3ccccc3)CC2)c2ccccc12 | 2.32% (inactive) |
| COc1ccc(CN2CCC(C(=O)N3CCN(Cc4ccccc4)CC3)CC2)cc1 | 13.8% (inactive) |
| Cc1cc(NC(=O)/C=C/C(=O)N(CC(=O)NC2CCCC2)c2ccc(F)cc2)no1 | 10.1% (inactive) |
| Fc1cccc(Cl)c1Cn1nnc(-c2ccncc2)n1 | 13.6% (inactive) |
| COc1ccc2c(c1)CC(C(=O)Nc1ccc(-c3cn[nH]c3)cc1OCc1ccccc1)CO2 (stereo unspecified) | 56% (active) |
| Cc1ccc(C)c(OCCN2CCOCC2)c1C | 15.2% (inactive) |
| COC(=O)c1cccc(NS(=O)(=O)c2ccc3ccccc3c2)c1C | 1.98% (inactive) |
| N#Cc1nc(COc2cccc(Cl)c2)oc1NCCCn1ccnc1 | 43.8% (active) |
| COc1cccc(OC)c1C(=O)N1CCN(Cc2cccnc2)CC1 | -5.41% (inactive) |
| COc1ccc(Br)cc1CN1CCN(C(=O)c2cccnc2)CC1 | 8.4% (inactive) |
| COc1ccc(CN2CCCC(C(=O)N3CCCCC3)C2)cc1 (stereo unspecified) | -32.4% (inactive) |
| CCOc1ccc(CN2CCN(C(=O)c3cccc(Cl)c3)CC2)cc1 | -0.91% (inactive) |
| Cc1nc(NC2CC2)cc(-c2ccc(F)cc2)n1 | 12% (inactive) |
| COCCCN1C(=O)c2cccc3c(C(=O)c4ccccc4)ccc(c23)C1=O | 10.4% (inactive) |
| Cc1cccc(NC(=O)CNCCN2CCCCC2)c1C | 7.31% (inactive) |

| Compound | inhibition |
| --- | --- |
| COc1cccc(CN2CCC(C(=O)NCCc3ccccc3)CC2)c1 | 8.72% (inactive) |
| CCN1CCN(CCCOc2ccc(C(C)=O)cc2OC)CC1 | 1.36% (inactive) |
| COc1ccc(C2C(C(C)=O)=C(C)N=C3SCC(=O)N32)c(OC)c1 (stereo unspecified) | -3.48% (inactive) |
| COc1ccc(OC)c(CN2CCN(Cc3ccccc3OC)CC2)c1 | 10.6% (inactive) |
| CC(C)(C)NCCOCCOc1ccc(Cl)c(Cl)c1 | 4.77% (inactive) |
| N#Cc1ccc(OCC(=O)Nc2nc(-c3ccccn3)cs2)cc1 | 22.3% (inactive) |
| COc1ccc(OCCn2ccnc2C)cc1 | -1.1% (inactive) |
| CN1CCN(CCC(=O)N/N=C/c2ccsc2)CC1 | -0.75% (inactive) |
| c1cc2c(cc1CN1CCN(C3CCCC3)CC1)OCO2 | -0.1% (inactive) |
| Cc1n[nH]c(=O)nc1N/N=C/c1cccs1 | 35.1% (active) |
| O=c1c2ccccc2ncn1CCCCOc1ccccc1F | 15.3% (inactive) |
| CCN1CCN(CCOCCOc2ccc([N+](=O)[O-])cc2)CC1 | 3.04% (inactive) |
| N#Cc1ccc(/C=N/NC(=O)c2cc([N+](=O)[O-])cc([N+](=O)[O-])c2)cc1 | 3.87% (inactive) |
| CN(CCc1ccccn1)Cc1cccnc1 | 8.93% (inactive) |
| NS(=O)(=O)c1cccc(NC(=O)COc2ncnc3sc(-c4ccccc4)cc23)c1 | 13.3% (inactive) |
| COc1cc(Nc2ncnc3c2nc(N2CCOCC2)n3C(C)C)cc(OC)c1OC | -3.35% (inactive) |
| COc1cccc(CN2CCN(Cc3ccc(C(F)(F)F)cc3)CC2)c1OC | 1.8% (inactive) |
| COc1ccc(NC(=O)CN2CCN(C)CC2)c(OC)c1 | 13% (inactive) |
| COc1cc(CN2CCN(Cc3ccco3)CC2)c([N+](=O)[O-])cc1OC | 16.3% (inactive) |
| COc1cccc(C(=O)N2CCN(Cc3cc(OC)c(OC)cc3OC)CC2)c1 | 0.86% (inactive) |
| COc1ccc(Cn2nnc(C(=O)Nc3cccc(Cl)c3)c2N)cc1 | 8.84% (inactive) |
| COCc1nc2ccccc2n1CCc1noc(-c2ccco2)n1 | 6.8% (inactive) |
| COc1ccc(OCCCC(=O)Oc2ccc(OC)cc2)cc1 | 4.29% (inactive) |
